Screening data from PubChem BioAssay.
Most compounds without a hit are left out; they make up all but 9.2% or so of the library.
Rab9 prom act: Rab9 promoter activation; Potency, µM (top dose mostly 9.22 µM), without a hit: at the top dose activation, negative = inhibition, most hits filed as activators; hit rate 2.8% among 320,000; Huh7 Rab9 promoter-luciferase reporter, luminescence, 24 h; also: % of control where 0% means no effect; nearly all actives have a fitted effect of over 60% in size
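Promoter activation is measured as luciferase luminescence in Huh7 cells stably transfected with a Rab9 promoter–luciferase construct, following 24 h compound exposure at 37 °C and 10 min reagent incubation at ambient temperature.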
NPC1 prom act: activates the NPC1 promoter. Huh7 NPC1 promoter luciferase reporter, 24 h. Potency, µM (highest dose often 9.22 µM), without a hit: top-dose activation, usual class: activators. hit rate 2.4% among 320,000; also: % of control where 0% means no effect; nearly all actives have a fitted effect of over 60% in size
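Stably transfected Huh7 (NPC1 promoter→luciferase), 1500 cells/well in Opti-MEM + 10% FBS, 2 h settle, then compound 24 h at 37 °C. Luminescence after 10 min with Amplite reagent.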
FLuc modulator: inhibits or activates purified firefly luciferase, miR-21 counter-screen. Potency, µM (titrated, usually from 57.5 µM), inactives show top-dose activity change, negative = inhibition, hits mostly inhibitors. P08659. purified FLuc, Km substrates, luminescence inhibition. hit rate 6.9% among 360,000;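 also: plate controls were vehicle for no effect and reference inhibitor for full effect; nearly all actives have a fitted effect of over 55% in size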
Target sequence (P08659 whole entry, looked up): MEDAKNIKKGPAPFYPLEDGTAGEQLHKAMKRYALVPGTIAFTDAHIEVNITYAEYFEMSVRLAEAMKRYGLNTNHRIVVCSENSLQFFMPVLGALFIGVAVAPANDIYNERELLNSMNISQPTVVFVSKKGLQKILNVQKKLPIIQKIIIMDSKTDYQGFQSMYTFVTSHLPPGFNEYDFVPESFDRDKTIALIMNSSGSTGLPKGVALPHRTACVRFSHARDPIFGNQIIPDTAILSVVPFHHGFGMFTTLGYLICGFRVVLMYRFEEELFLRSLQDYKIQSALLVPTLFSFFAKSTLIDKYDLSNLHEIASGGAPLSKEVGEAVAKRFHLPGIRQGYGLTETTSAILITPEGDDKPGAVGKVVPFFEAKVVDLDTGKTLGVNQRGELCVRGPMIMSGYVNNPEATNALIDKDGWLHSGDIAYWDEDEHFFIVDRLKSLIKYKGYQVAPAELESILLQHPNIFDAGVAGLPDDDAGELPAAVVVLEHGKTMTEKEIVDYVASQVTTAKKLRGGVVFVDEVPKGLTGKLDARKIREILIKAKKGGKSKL
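Purified P. pyralis luciferase (10nM final) with 10uM D-luciferin and 10uM ATP (Km levels) in 50mM Tris acetate pH 7.5, 10mM Mg acetate, 0.01% Tween-20, 0.05% BSA; qHTS 6-point titration, ~60 µM downward; luminescence read.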
SMN2 splice enh: enhancers of SMN2 splice variant expression. AID 1458. Potency, µM (top dose mostly 46.1 µM), for inactives: at the highest dose activity change, positive = activation, most hits filed as activators. HEK293 SMN2-luciferase splicing reporter, luminescence, 30-36 h. hit rate 2.8% among 210,000; also: % of control where 0% means no effect; nearly all actives have a fitted effect of over 55% in size
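HEK293 cells carry an SMN2 […]–luciferase reporter in which exon 7 inclusion puts luciferase in frame. Cells were plated 10-12 h before compound addition, then incubated 30-36 h at 37C. ONE-Glo luminescence was read; sodium butyrate at 4.5 mM final served as control.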
ELG1 repair inh: blocks ELG1-dependent DNA repair in HEK293T cells; hit rate 2.3% among 330,000; Potency, µM (doses to about 46.1 µM), inactives show at the top dose activity change, negative = inhibition, usual class: inhibitors; HEK293T ELG1-luciferase reporter, luminescence, 16 h; DNA damage induced by 5-fluorouridine; AID 504467; also: % is scaled to controls: 0 for no effect and ±100 for the full control effect; nearly all actives have a fitted effect of over 55% in size
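Luminescence from the luciferase reporter, measured 30 min after ONE-Glo reagent at room temperature, was the read-out. Beforehand, 2,000 cells per well were exposed for 16 hr at 37 °C to 5-fluorouridine together with compound or vehicle.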
ELG1 genotox: induces genotoxicity in HEK293T cells with luciferase-tagged ELG1. Potency, µM (highest dose often 46 µM), for the others: at the top dose activity change, positive = activation, usual class: activators. AID 504466. hit rate 1.3% among 330,000. HEK293T ELG1-luciferase reporter, luminescence, 16 h; also: % of control where 0% means no effect; nearly all actives have a fitted effect of over 60% in size
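Reporter readout depends on ELG1 protein level, which increases with genetic stress. After 16 hr compound exposure at 37 °C, luciferase activity was quantified using ONE-Glo.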
ELG1 FLuc counter: luciferase inhibition in cell-free luciferin readout for ELG1 hits; shares compounds with ELG1 repair inh; cell-free firefly luciferase luminescence counter-screen, ViewLux; Potency, µM (highest dose often 46.1 µM), for inactives: at the top dose activity change, negative = inhibition, most hits filed as inhibitors; hit rate 3% among 350; also: % is scaled to controls: 0 for no effect and ±100 for the full control effect
ELG1 Luc conf: confirmation of human ELG1-dependent DNA repair inhibitors | Potency, µM (titrated, usually from 46.1 µM), inactives show at the top dose activity change, negative = inhibition, usual class: inhibitors | hit rate 68% among 670 | HEK293T ELG1-luciferase levels, luminescence; cells co-treated with 5-fluorouridine | AID 624248 | shares compounds with ELG1 repair inh; also: % is scaled to controls: 0 for no effect and ±100 for the full control effect; nearly all actives have a fitted effect of over 55% in size
ELG1-Luc MMS: inhibits ELG1-dependent repair under MMS stimulation in HEK293T cells; shares compounds with ELG1 repair inh; HEK293T luciferase-tagged ELG1 level, MMS stimulated; Potency, µM (series often up to 46.1 µM), for inactives: top-dose activity change, negative = inhibition, hits mostly inhibitors; hit rate 53% among 670; AID 624249; also: % is scaled to controls: 0 for no effect and ±100 for the full control effect; nearly all actives have a fitted effect of over 60% in size
ELG1 5-FU: confirmation of ELG1 repair inhibitors: viability with 5FU; shares compounds with ELG1 repair inh; cell viability with 5-FU, ELG1-dependent repair; Potency, µM (titrated, usually from 46.1 µM), without a hit: top-dose activity change, negative = viability loss, usual class: cytotoxic; 670 tested, under 10 active;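 also: ELG1-luc HEK293T cells cotreated with 5-fluorouridine at 10 µM final; viability measured 16 h after compound addition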
ELG1 MMS cell: confirmation of ELG1 repair inhibitors: viability with MMS; shares compounds with ELG1 repair inh; Cell viability with MMS, ELG1-dependent DNA repair; Potency, µM (top dose mostly 46.1 µM), for the others: at the highest dose activity change, negative = viability loss, usual class: cytotoxic; hit rate 33% among 670; AID 624251;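 also: ELG1-luc HEK293T cells co-treated with 10 µM MMS; viability read 16 h after compound addition; % is scaled to controls: 0 for no effect and ±100 for the full control effect; nearly all actives have a fitted effect of over 60% in size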
Cell viab unstim: affects unstimulated cell viability, ELG1 hit counter-screen; AID 624252; cell viability counter-screen, unstimulated, luminescence; hit rate 8% among 900; shares compounds with ELG1 repair inh; Potency, µM (series often up to 45.9 µM), inactives show at the top dose activity change, negative = loss of viability, most hits filed as cytotoxic;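 also: compound exposure lasted 16 hours before reading; % is scaled to controls: 0 for no effect and ±100 for the full control effect; nearly all actives have a fitted effect of over 55% in size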
FLuc biochem: inhibits purified firefly luciferase, counter-screen for ELG1 hits | shares compounds with ELG1 repair inh | purified firefly luciferase, luminescence counter-screen | Potency, µM (doses to about 57.5 µM), for inactives: top-dose activity, negative = inhibition, most hits filed as inhibitors | hit rate 10% among 350 | AID 624253; also: % is scaled to controls: 0 for no effect and ±100 for the full control effect
Active calls of the source: *; [ ] = dose if it differs, or a comment. Calls follow the shape of the dose curve; as a rule, active = well fitted curve in the direction sought with a large enough effect; inconclusive = small, poorly fitted or top-dose-only effect, or another doubt; inactive = no such curve, though single readings can be large; an effect the other way counts as inactive or inconclusive. Potency is read from the fitted curve at half-maximal effect.

For CCCCc1ccc(NC(=O)c2ccc(N(C)S(C)(=O)=O)cc2)cc1 the results were Rab9 prom act -39%, NPC1 prom act -33%, FLuc modulator -20%, ELG1 repair inh 1.5µM*, ELG1 genotox 0%, ELG1 Luc conf inconclusive, ELG1-Luc MMS 0.44µM*, ELG1 5-FU -10%, ELG1 MMS cell 0.63µM* and Cell viab unstim inconclusive.
Screening CCc1ccccc1OCC(=O)Nc1cc(S(=O)(=O)N(CC)CC)ccc1N1CCOCC1 returned Rab9 prom act 1%, NPC1 prom act -2%, FLuc modulator 7%, ELG1 repair inh 2.6µM*, ELG1 genotox 4%, ELG1 Luc conf 4.4µM*, ELG1-Luc MMS 20%, ELG1 5-FU inconclusive, ELG1 MMS cell -3% and Cell viab unstim inconclusive.
For COc1ccc(C(=O)CSc2nnc(CNC(=O)c3ccccc3)o2)cc1 the results were Rab9 prom act 7%, NPC1 prom act 1%, FLuc modulator -13%, ELG1 repair inh -7% and ELG1 genotox -3%.
Screening CC(C)C(=O)c1c(C(C)C)nn2ccccc12 returned Rab9 prom act -3%[46.1 µM], NPC1 prom act 0%[46.1 µM] and SMN2 splice enh -17%.
Screening O=C1CCc2cc(NS(=O)(=O)c3ccccc3)cc3c2N1CC3 returned Rab9 prom act -1%, NPC1 prom act 0%, FLuc modulator -8%, ELG1 repair inh 28%, ELG1 genotox 4.1µM*, ELG1 FLuc counter 26%, Cell viab unstim 3% and FLuc biochem 1%.
`CCN(CC(=O)NCc1ccc(F)cc1)C(=O)c1cc2ccccc2o1` gave Rab9 prom act 4%, NPC1 prom act 2%, FLuc modulator 2%, ELG1 repair inh 5% and ELG1 genotox -1%.
Screening CSCCC(NC(=O)c1ccccc1C)C(=O)O (configuration not stated) returned Rab9 prom act -5%, NPC1 prom act -5%, FLuc modulator 4%, SMN2 splice enh -4%, ELG1 repair inh 3% and ELG1 genotox -5%.
For CCOc1ccccc1NC(=O)CSc1nc(=O)n(CCCN2CCOCC2)c2c1CCCC2 the results were Rab9 prom act 0%, NPC1 prom act -1%, FLuc modulator 3%, ELG1 repair inh 10% and ELG1 genotox 1%.
Cc1ccc(/C=c2\sc3n(c2=O)CN(c2ccc(Br)cc2)CN=3)o1 was read as Rab9 prom act 0%, NPC1 prom act 9%, FLuc modulator inconclusive, SMN2 splice enh -31%, ELG1 repair inh 5% and ELG1 genotox -1%.
Screening COc1ccc(C2c3ccc4ccccc4c3Oc3ncn(CCN(C)C)c(=N)c32)cc1 (configuration not stated) returned Rab9 prom act 1%[1.84 µM], NPC1 prom act 0%, FLuc modulator 5%, ELG1 repair inh -12% and ELG1 genotox 4%.
Cc1cc(C)c(C#N)c(SCC(=O)Nc2cc(C)on2)n1 was read as ELG1 repair inh inconclusive, ELG1 genotox 18µM* and Cell viab unstim -4%.
`COc1ccc(C(=O)N2CCN(c3ccc(NC(=O)c4ccco4)cc3)CC2)cc1` gave Rab9 prom act 1%, NPC1 prom act 7%, FLuc modulator 4%, ELG1 repair inh 20% and ELG1 genotox -9%.
CCOC(=O)c1cc(-c2cc(OC)c(OC)c(OC)c2)nc2c1c(=O)[nH]c(=O)n2Cc1ccccc1 was read as Rab9 prom act -11%, NPC1 prom act -13%, FLuc modulator 2%, SMN2 splice enh inconclusive, ELG1 repair inh 13%, ELG1 genotox 8.2µM*, ELG1 FLuc counter 42%, Cell viab unstim inconclusive and FLuc biochem -5%.
Screening O=C(C1CCCC1)N1CCC(CC2CC(c3cccc(Br)c3)=NO2)(C(=O)NCC2CCCCC2)CC1 (configuration not stated) returned Rab9 prom act -5%, NPC1 prom act -7%, FLuc modulator -1%, ELG1 repair inh 4.1µM*, ELG1 genotox -14%, ELG1 Luc conf 16µM*, ELG1-Luc MMS inconclusive, ELG1 5-FU 2%, ELG1 MMS cell -19% and Cell viab unstim inconclusive.
`COc1cc(-c2cc(C(=O)Nc3cccc(C(C)=O)c3)c3ccccc3n2)cc(OC)c1OC` gave Rab9 prom act -2%, NPC1 prom act 3%, FLuc modulator -11%, ELG1 repair inh 1.6µM*, ELG1 genotox -14%, ELG1 Luc conf 0.71µM*, ELG1-Luc MMS 11µM*, ELG1 5-FU inconclusive, ELG1 MMS cell -10% and Cell viab unstim inconclusive.
C=CCn1c(SCC(=O)N2CC(=O)Nc3ccccc32)nc2scc(-c3ccccc3)c2c1=O was read as Rab9 prom act 0%, NPC1 prom act -3%, FLuc modulator 4%, SMN2 splice enh 2%, ELG1 repair inh 1.6µM*, ELG1 genotox -3%, ELG1 Luc conf 22µM*, ELG1-Luc MMS -7%, ELG1 5-FU 7%, ELG1 MMS cell -7% and Cell viab unstim inconclusive.
Screening O=C(Nc1ccc2nsnc2c1)N1CCCCC1 returned Rab9 prom act 21%, NPC1 prom act 19%, FLuc modulator inconclusive, SMN2 splice enh 14%, ELG1 repair inh inconclusive and ELG1 genotox inconclusive.
